Inconclusive results are not listed. Calls of active or inactive are those of the source. The call rests on the fitted dose curve; in most records, active means well fitted inhibition curve with a large enough effect; inconclusive means small, poorly fitted or top-dose-only effect; inactive means flat fitted curve, though single readings scatter.
Tests used:
Experiment in all cases: qHTS profiling for inhibitors of Plasmodium falciparum proliferation (AID 504749); further: nearly all actives have a fitted effect of over 60% in size
Conditions in all cases: P. falciparum in erythrocytes, SYBR Green DNA, 72 h; series mostly up to 28.7 µM
[1] = system: CP185
In short: (§1)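 In a 72 h erythrocytic culture (37 C, humidified, 5% CO2) at 2.5% hematocrit and 0.3% starting parasitemia, compounds were tested; SYBR Green I in detergent lysis buffer stained parasite DNA overnight.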

[2] = system: CP191
In short: as §1

[3] = system: CP194
In short: as §1

[4] = system: CP201
In short: as §1

[5] = system: CP203
In short: as §1

[6] = system: CP215
In short: as §1

[7] = system: CP217
In short: as §1

[8] = system: CP238
In short: as §1

[9] = system: CP247
In short: as §1

[10] = system: CP250
In short: as §1

[11] = system: CP252
In short: as §1

[12] = system: CP262
In short: as §1

[13] = system: CP265
In short: as §1

[14] = system: CP268
In short: as §1

[15] = system: CP237
In short: as §1

[16] = system: CP260
In short: as §1

[17] = system: CP256
In short: as §1

[18] = system: CP192
In short: as §1

[19] = system: CP211
In short: as §1

Measured: Potency
Potency means the concentration at half of the fitted maximal effect.

CN1C[C@@H](NS(=O)(=O)N(C)C)C[C@@H]2c3cccc4c3c(cn4C)C[C@H]21
inactive: [1] | [2] | [3] | [4] | [5] | [6] | [7] | [8] | [9] | [10] | [11] | [12] | [13] | [14]

N#Cc1nn(-c2c(Cl)cc(C(F)(F)F)cc2Cl)c(N)c1S(=O)C(F)(F)F (stereo not drawn)
active: [2] 6.31 µM | [3] 15.1 µM | [4] 13.5 µM | [7] 8.91 µM | [15] 5.01 µM | [10] 11.2 µM | [16] 8.91 µM | [12] 10.7 µM | [14] 6.01 µM

O=C(CCCN1CCC(n2c(=O)[nH]c3ccccc32)CC1)c1ccc(F)cc1
active: [2] 1 µM | [5] 4.55 µM | [6] 4.55 µM | [7] 3.98 µM | [15] 1.41 µM | [8] 3.55 µM | [9] 3.55 µM | [10] 2.82 µM | [17] 3.55 µM | [16] 1.58 µM | [13] 1.12 µM | [14] 3.61 µM
inactive: [12]

OC(O)C(Cl)(Cl)Cl
inactive: [1] | [18] | [3] | [4] | [5] | [19] | [6] | [7] | [15] | [8] | [9] | [10] | [11] | [17] | [16] | [12] | [14]

Source: PubChem BioAssay (NCATS)
